Screening data deposited in PubChem BioAssay by National Center for Advancing Translational Sciences (NCATS).
S2 tox: Viability Counterscreen for Primary qHTS for Inhibitors of ATXN expression; AID 651635, 2014; Potency, µM (series often up to 56.7 µM), most hits filed as cytotoxic; S2 cells (HEK-293 line with an ATXN2-luciferase reporter) viability, CellTiter-Fluor protease fluorescence, 24 h; 400,000 tested, 0.49% active; further: nearly all actives have a fitted effect of over 40% in size
DRD3 antagonist: qHTS of D3 Dopamine Receptor Antagonist: qHTS; D(3) dopamine receptor (Homo sapiens), P35462; max response, negative = inhibition, %; D3R cells, DiscoveRx beta-arrestin luminescence, antagonist mode; active compounds read low; 360,000 tested, 2.5% active; in the data active means max response below about -50%; inconclusive means no clear call, values can overlap the other calls
Target sequence (P35462 whole entry, looked up): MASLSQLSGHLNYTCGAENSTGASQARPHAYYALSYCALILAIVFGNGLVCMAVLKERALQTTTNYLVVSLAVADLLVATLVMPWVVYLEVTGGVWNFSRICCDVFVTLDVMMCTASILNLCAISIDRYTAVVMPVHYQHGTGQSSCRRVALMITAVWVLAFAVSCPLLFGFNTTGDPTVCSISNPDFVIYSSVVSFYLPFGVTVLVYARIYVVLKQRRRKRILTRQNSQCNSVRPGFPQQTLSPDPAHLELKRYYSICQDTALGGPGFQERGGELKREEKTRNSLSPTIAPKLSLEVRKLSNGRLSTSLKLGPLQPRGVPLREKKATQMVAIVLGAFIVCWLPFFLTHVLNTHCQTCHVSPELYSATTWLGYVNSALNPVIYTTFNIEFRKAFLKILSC
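Cells plated overnight at 1500 cells/well, then exposed to library compounds with dopamine controls for 90 minutes at 37 degrees C. DiscoveRx reagent added for 30–60 minutes at room temperature; luminescence read, quantitative HTS format.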
D3 ag: qHTS of D3 Dopamine Receptor Agonist: qHTS; D3R DiscoveRx beta-arrestin cells, luminescence, 90 min; max activation, %; 410,000 tested, 0.58% active; AID 652048, 2013; in the data active means max activation above about 30%
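Agonist-mode cell screen: cells plated at 1500/well and incubated overnight at 37 °C, then exposed to library compounds for 90 min at 37 °C. Detection reagent was added for 30–60 min at room temperature, and luminescence was read.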
Integrin act MD: qHTS for Activators of Integrin-Mediated Alleviation for Muscular Dystrophy; AID 624291, 2012; Potency, µM (highest dose often 38.3 µM), most hits filed as activators; 350,000 tested, 0.064% active; alpha7betagal myoblasts, beta-gal FDG fluorescence, 48 h; further: nearly all actives have a fitted effect of over 60% in size
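alpha7betagal+/- myoblasts (passage 13, 250/well) treated 48 h at 37C with compounds at 1:260 dilution of DMSO stock. Lysed, then beta-galactosidase activity read as FDG fluorescence (ex 480/em 540) after 30 min, with pre-read for autofluorescence.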
ATXN2 expr inh: Primary qHTS for Inhibitors of ATXN expression; HEK-293 ATXN2-luciferase reporter, luminescence, 24 h; Potency, µM (titrated, usually from 57 µM), hits mostly inhibitors; 360,000 tested, 0.72% active; AID 1745845, 2022; further: nearly all actives have a fitted effect of over 55% in size
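qHTS (up to 57 uM final) was run with 24 h compound exposure of reporter cells at 37 °C. Each well was multiplexed: SteadyGlo luminescence measured ATXN2-luciferase expression after a fluorogenic Gly-Phe-AFC viability readout (25 uM final).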
IL1B secr inh: qHTS for Inhibitors of Inflammasome Signaling: IL-1-beta AlphaLISA Primary Screen | THP-1 LPS/ATP IL-1B secretion, AlphaLISA, 16 h; active compounds read low | activity change, % at 57.5 µM | 360,000 tested, 4.7% active | AID 743279, 2014; in the data active means activity change below about -50%; inconclusive means mostly about -30% to -49%
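THP-1 cells pretreated 1 hr with compounds (up to 57.5 uM final), then stimulated with LPS (250 ng/mL final) plus ATP (1.25 mM final); secreted IL-1B measured by AlphaLISA after 16 hr, decreased signal indicating inhibition.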
Numbers stand for hits; . = inactive; ? = inconclusive; / = not tested or not shown; ! = not active in a repeat; [ ] = another dose, or the depositor's remark. In the library only some 7% were active in any assay of this set; here they are far more common. Unless noted, the call rests on the fitted dose curve; in most records, active means well fitted curve in the direction sought with a large enough effect; inconclusive means small, poorly fitted or top-dose-only effect, or another doubt; inactive means no such curve, though single readings can be large; an effect the other way counts as inactive or inconclusive.

SMILES | S2 tox | DRD3 antagonist | D3 ag | Integrin act MD | ATXN2 expr inh | IL1B secr inh
CCC(C)C1NC(=O)C2CCCN2C(=O)C(CC(C)C)OC(=O)CCNC(=O)C(C)N(C)C(=O)C(C(C)C)N(C)C1=O (centres undefined) | ? | . | . | . | ? | .
O=C(NCC1=C(c2ccc3ccccc3c2)C[C@@H]2CC[C@H]1N2Cc1ccco1)c1ccncc1 | . | . | . | . | . | .
O=[N+]([O-])c1ccc(N2CCOCC2)c2c1no[n+]2[O-] | / | ? | . | . | / | -105
CCN1CCN(C(=O)Cc2ccc(Nc3ncc(F)c(Nc4ccc(C(=O)Nc5ccccc5Cl)cc4)n3)cc2)CC1 | / | / | / | / | 24µM | /
Brc1ccccc1CNCCc1ccc2c(c1)OCO2 | . | ? | . | . | . | .
O=C(NCC1CCCO1)C1CCN(C2CCN(C(=O)Cc3ccsc3)CC2)CC1 (centres undefined) | . | . | . | ? | . | .
CCN(CC)CCN1Cc2ccccc2C1=N | . | . | . | . | . | .
Cc1ccc2cc(CNCCc3ccccc3C)c(=O)[nH]c2c1 | . | . | . | . | . | -79.1
O=c1[nH]sc2cc(F)ccc12 | . | ? | . | . | . | -108
O=C1NC2C(=CC(O)C(O)C2O)c2cc3c(c(O)c21)OCO3 (centres undefined) | ? | ? | . | ? | ? | -116.7
N#CC1c2ccccc2-n2nncc2CN1Cc1cc(Cl)cc(Cl)c1 (centres undefined) | 3.5µM | -109 | . | . | 4.5µM | -102
COc1ccc(CN2Cc3cnnn3-c3ccccc3C2C#N)cc1 (centres undefined) | / | -78 | . | . | ? | -102
O=c1[nH]c2ccccc2n1C1CCN(C(CCc2ccccc2)c2nnnn2C2CCCC2)CC1 (centres undefined) | ? | . | . | / | 25µM | -55
CCOC(=O)[C@]12Cc3cc(Cl)ccc3[C@H]1N(C1CCCCC1)C(=O)c1ccccc12 | 3.55µM | -79.7 | . | / | 3.16µM | -113.7
CC[C@@H](O)C(C[C@@H](C)N(C)C)(c1ccccc1)c1ccccc1 | ? | / | . | / | / | /
Cc1[nH]c2ccccc2c1CCN | . | . | . | . | . | .
Oc1cc[c]([Hg][Cl])cc1 | 3.16µM | / | . | / | / | /
CCOC(=O)c1cnc(N2CC2)nc1N | 28µM | . | . | . | 16µM | .
COc1ccc(C(C)=O)cc1CN1CC=C(c2ccccc2)CC1 | . | -101 | . | . | . | .
C#C[C@]1(O)CCC2C3C(=O)C=C4C(Cl)=CCC[C@]4(C)C3CC[C@@]21C (some centres undefined) | . | . | . | . | . | -90.3
Cc1cc(C)cc(N2C(=O)NC(=O)/C(=C\C=C\c3ccco3)C2=O)c1 | ? | . | . | . | ? | -86
CC(C(O)c1ccccc1)N(C)CCn1cnc2c1c(=O)n(C)c(=O)n2C (centres undefined) | . | . | . | . | . | .
CC1OC(OC2C=C3CCC4C(CCC5(C)C(c6ccc(=O)oc6)CCC45O)C3(C)CC2)C(O)C(OC2OC(CO)C(O)C(O)C2O)C1O (centres undefined) | ? | . | . | . | 0.0075µM | -70.8
COc1ccc(OC)c(CCNCc2c(C(=O)O)c(C)n(Cc3ccc(F)cc3Cl)c2C)c1 | / | / | . | / | / | /
c1ccc(CCCN2CCN(CCOC(c3ccccc3)c3ccccc3)CC2)cc1 | ? | -76 | . | / | 27µM! | .
SMILES | S2 tox | DRD3 antagonist | D3 ag | Integrin act MD | ATXN2 expr inh | IL1B secr inh
COc1cc(C2(C#N)CCN(C)CC2)cc(OC)c1OC | . | . | . | . | . | .
COc1ccc(NC2=NCCCS2)cc1OC | . | . | . | . | . | .
CCCCN1C(=O)/C(=C/C=C/c2ccco2)C(=O)NC1=S | . | . | . | . | .[11.3 µM] | .
O=c1[nH]c2ccccc2n1C1CCN(Cc2ccc(-c3[nH]c4cc5ncnc5cc4nc3-c3ccccc3)cc2)CC1 | ? | -95.8 | . | / | ? | .
COc1ccc(CCNCc2sccc2C)cc1 | . | . | . | . | . | ?
O=C(Cn1nc(-c2ccc(Cl)cc2)ccc1=O)N1CCC2(CC1)OCCO2 | . | . | . | 11µM | . | .
Nc1cc(Cl)cc(Cl)c1 | . | . | . | / | . | ?
CN(Cc1cccc(-c2ccncc2)c1)C(=O)Oc1ccc([N+](=O)[O-])cc1 | 32µM | . | . | / | 25µM | .
O=C1NC(=O)C(=Cc2ccc(OCC(=O)N3CCOCC3)cc2)C(=O)N1 | . | . | . | ? | . | .
CCCCn1c(C)c(C(=O)OCC)c2c(CN3CCCC3)c(O)ccc21 | . | . | . | . | ? | -79
COc1cc2c(cc1OC)-c1c(OC)c(OC)c(OC)c3ccnc(c13)C2=O | ? | . | . | . | ? | ?
Cc1nn(CC(C)C)c(Cl)c1C(=O)NC1CCC(C)CC1 (centres undefined) | . | . | . | . | . | .
O=C1NC(=O)N(Cc2ccc(F)cc2)C(=O)/C1=C\C=C\c1ccco1 | ? | . | . | . | ? | -96
COc1c(OP2(=S)OCC(C)(C)CO2)cnn(C2CCCCC2)c1=O | . | . | . | / | . | .
CCOC(=O)[C@]12Cc3cc(OC)ccc3[C@H]1N(C)C(=O)c1ccccc12 | . | . | . | / | . | ?
C[C@H]1CC[C@]2(NC1)O[C@H]1C[C@H]3[C@@H]4CC[C@H]5C[C@@H](O[C@@H]6O[C@H](CO)[C@H](O[C@@H]7O[C@H](CO)[C@@H](O)[C@H](O[C@@H]8OC[C@@H](O)[C@H](O)[C@H]8O)[C@H]7O[C@@H]7O[C@H](CO)[C@@H](O)[C@H](O)[C@H]7O)[C@H](O)[C@H]6O)CC[C@]5(C)[C@H]4CC[C@]3(C)[C@H]1[C@@H]2C | / | / | . | / | / | /
CC1=C(O)C(=O)C=C2C1=CC=C1C2(C)CCC2(C)C3CC(C)(C(=O)O)CCC3(C)CCC12C (centres undefined) | 5.6µM | -81 | . | . | 4.5µM | -57
O=P(Nc1cccc(Cl)c1)(Oc1ccccc1)Oc1ccccc1 | ? | . | 31.6 | . | . | .
CNCCCc1ccccc1 | . | . | . | . | . | .
Fc1ccc(C(OCCN2CCCC2)c2ccc(Br)cc2)cc1 (centres undefined) | . | -73 | . | . | . | -77
